PMC12136788
Changes are numbered by the printed parent chain. Whole data set: some 24,000 sequences, median “enrichment r” near 0.99, cut for the highest 2% near 3.7. Only a selection was taken, and the highest values are over-represented in it overall.

T1: UNK ZnF1-3 (human, UniProt Q9C0B0 31-174)
T1 sequence: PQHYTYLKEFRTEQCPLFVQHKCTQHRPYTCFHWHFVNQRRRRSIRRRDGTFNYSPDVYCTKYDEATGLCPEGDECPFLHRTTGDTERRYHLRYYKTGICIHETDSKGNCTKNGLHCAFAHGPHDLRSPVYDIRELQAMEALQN

B1: 103221519_103221723_537_3pUTR_ENSMUSG00000041781_ENSMUST00000047357|mouse|control|control (ssRNA)
RNA: GGGAGUUCUACAGUCCGACGAUCCAAUCUGAGAGAACUUCAGCUGCUGUAUUUUGUCAAAGGCUGCAUCCACAUCAUCCAAUGUAAAGAGGGUAAAAUCUUCUGUAUUGUGUCGAGACUGAUAGAGGUCGUACAUGAACAUCUCAACAGAGGAUUGAGCAUCA
B2: chr4:25749455:25749456:-_ENSG00000091490_ENST00000264868|hu_hu|hu_hu_hu_mus_False|8_108 (ssRNA)
RNA: GGGAGUUCUACAGUCCGACGAUCGCAAGCACUAGGAUAGAAAAAUCCACAGGGGGAAAAAAUGUAAACCAAUGUACAAUGUUAUCGCCUUCCCUGUGUGUGGAGUGUUUGUCUCAAGGCUCCUUCUUGCCUUAUAAUUUGGGACAACAGAGGAUUGAGCAUCA
B3: chr11:46405157:46405158:+_ENSG00000110492_ENST00000395566|hu_hu|hu_hu_hu_mus_False|78_78 (ssRNA)
RNA: GGGAGUUCUACAGUCCGACGAUCCCCUCCCCACUUUGGGCACUUGGUGUGGGCGUGAAGGCAGGGCCGUGAUUGACAGAGCUGACAGGAAGACAAAAGGCACUGGUGGGUUAUAUCUUGGGCCUGUGGGAGAGGAGGGCUCCGCAACAGAGGAUUGAGCAUCA
B4: 52873384_52873592_4094_CDS_ENSMUSG00000035247_ENSMUST00000042052|mouse|control|control (ssRNA)
RNA: GGGAGUUCUACAGUCCGACGAUCCACCAGGCGCCUCUGCCUUCUAAGAUUAGCUUCUGCUUCUUUAGCUGCUUUCCCUAGUUGGUCUUCGCACACGCCAUUCACAGUGCCAUAGAGUUCAAAGCCGGAGAGCGAGAGGUAGUGCAACAGAGGAUUGAGCAUCA
B5: 19964410_19964530_1467_3pUTR_ENSMUSG00000020152_ENSMUST00000000137|mouse|control|control (ssRNA)
RNA: GGGAGUUCUACAGUCCGACGAUCUCUAAAUGCCUACAAAGAAAGAAACAGAGCAGCAGCAACCCCUUGCCCUGGUAAUGUCUGCAAAGAUUUGGUAGCCUUAAACAACCAGAUUUACCCAUAUUAACAAGAAUUUAGCAAUGCCAACAGAGGAUUGAGCAUCA
B6: chr7:149838072:149838073:-_ENSMUSG00000048583_ENSMUST00000000033|mus_hu|FALSE|FALSE (ssRNA)
RNA: GGGAGUUCUACAGUCCGACGAUCUCACUGCCCCCCUGUUACAUGGGGGGGGGGUUUAAUUUGGUUUCUGAGCGCAUAAAGCUAAGGAGGGGUAAAAAAAAAACAAAAAAAAAAAAAAAAGGAAAAAUGCCCCAAGAAACAAAGCAACAGAGGAUUGAGCAUCA
B7: chr7:149838072:149838073:-_ENSMUSG00000048583_ENSMUST00000000033|mus_hu|motif|central (ssRNA)
RNA: B6 RNA with U82G, A83G
B8: chr1:183098298:183098299:+_ENSMUSG00000062169_ENSMUST00000134115|mus_hu|FALSE|FALSE (ssRNA)
RNA: GGGAGUUCUACAGUCCGACGAUCUAUAAACAUGGCACCUUUCUGAUUUGCUUAGCCUCAGCAAGCCUGAUGUACUGUAAACUGACAGCCCAAAGGCUCUCUCAACUGCAUGAGUCACUGUUUUGGUUACUAAGAAUAUCUGAACAACAGAGGAUUGAGCAUCA
B9: chr13:112505112:112505113:+_ENSMUSG00000032727_ENSMUST00000109272|mus_mus|FALSE|FALSE (ssRNA)
RNA: GGGAGUUCUACAGUCCGACGAUCCAUAAAGGAUUCGGGGACAGCAAUGCCCAUCUUCAAUCUCUUUGCUGGUCUUUCGGAUUCUUCGCUGCACAUGGGGUUUAACUCUGAGUGAUAAAAUCCAGUCUCAAAUAAAUUAAAACACAACAGAGGAUUGAGCAUCA
B10: chr8:4269914:4269915:-_ENSMUSG00000002949_ENSMUST00000149827|mus_mus|motif|central (ssRNA)
RNA: GGGAGUUCUACAGUCCGACGAUCCUUCUUGGCCUCAUCUCGGAACUUUUUUAUACUUUCUUUCAUCUCUUUGUUUUUGGCGGAUUCUUGUUUGAUGUUAUCUAGCAAGCCUGACAAAAACCCUUUUCUGCUCCCAGAAGAAUACAACAGAGGAUUGAGCAUCA
B11: 19721883_19722003_1295_CDS_ENSMUSG00000050428_ENSMUST00000053109|mouse|control|control (ssRNA)
RNA: GGGAGUUCUACAGUCCGACGAUCAGGGCUCACUGUCAGGCACACAGUCUCUUCCUUCACGUUCUUGGUGCCAUCUUUGCCAAAGAAGAUGCACGCAUCCACUACACCUGUUACCACCACAUCUACAUGGAAUCCUGAUGCACCCAACAGAGGAUUGAGCAUCA
B12: chr18:56819859:56819860:+_ENSG00000166562_ENST00000588875|hu_mus|hu_hu_hu_mus_True|18_38 (ssRNA)
RNA: GGGAGUUCUACAGUCCGACGAUCAACCUUGAUUACUCUGUGAACUAUCGGAAUGUCUCUUCCUUCAACCUUAAAAACAACUAUUUCACCAGCUCUGAUUGGGUCUUCCCGGAAAUUUGUGAGGAACAGCAGAUCUCCUCUGUGCAACAGAGGAUUGAGCAUCA
B13: chr6:128323885:128323886:+_ENSMUSG00000001517_ENSMUST00000073316|mus_mus|motif|central (ssRNA)
RNA: GGGAGUUCUACAGUCCGACGAUCAGGGUCCUCCUCCAGGCCAGGGAAACUGAUGUCUAGAAGGAUCUUGCUGAGGCGGUCAUUCAUUGUGUCCAGGACAAGGCCUUCUGUGAGAGAACGGUUGGCUGAAAGGCUGGGAAUCUGCAACAGAGGAUUGAGCAUCA
B14: chr12:48459454:48459455:-_ENSG00000079387_ENST00000551330|hu_mus|motif|central (ssRNA)
RNA: GGGAGUUCUACAGUCCGACGAUCUGCUUUCUGCUCUUCAAUCCGGCGCAAUCUUUCCCGAGCUCGAGAGUCAUAAACGCGGGUUAAUUCUUUGAUCCAUAGCUCUGCCUGGAAGAACGUAGGGCUGGAAGCUGGAGUCUGAGACAACAGAGGAUUGAGCAUCA
B15: 55347689_55347809_2221_3pUTR_ENSMUSG00000021488_ENSMUST00000099490|mouse|control|control (ssRNA)
RNA: GGGAGUUCUACAGUCCGACGAUCACUCAGCAGUUUCAGGCUCCAUUGUCUUGGUAGAACCCAUUAAAUGGUCUGCAUGGGAAUUAGUAAUGAGGGAUUUCUGUUUCUCUUUUAUCCUGUUUGUGACAGGAUAUCUAGAAUACUCAACAGAGGAUUGAGCAUCA
B16: chr3:122152592:122152593:-_ENSG00000114030_ENST00000344337|hu_mus|motif|central (ssRNA)
RNA: GGGAGUUCUACAGUCCGACGAUCAUUUGUGAUGGCCCAAGCAGCUUCCUUCCUUGUCCGGAACUCUGCUGUUUGCAAUAUACGGAUAAGAGCUGGGAACAUGUUAGCAUCUAUCACAGUCUGGAUCUGUGCCCUAUUUCCAGCCAACAGAGGAUUGAGCAUCA
B17: chr17:60770872:60770873:+_ENSG00000011028_ENST00000303375|hu_hu|hu_hu_hu_mus_True|1_38 (ssRNA)
RNA: GGGAGUUCUACAGUCCGACGAUCUCUUUAAAAAAAAAAAAAAAAAGACAAACAAUAAUAGCACAUUUCGAGAAUCAAGAACUACAAUAGAGGGUCCAUGUCUUCGAUUUGUUCACAUCGUCCUGCACUGGGACACGACCAGGACAACAGAGGAUUGAGCAUCA
B18: chr17:60770872:60770873:+_ENSG00000011028_ENST00000303375|hu_hu|hu_hu_hu_mus_True|28_68 (ssRNA)
RNA: GGGAGUUCUACAGUCCGACGAUCUCUUUAAAAAAAAAAAAAAAAAGACAAACAAUAAUAGCACAUUAUUUAAAAAAAGAACUACAAUAGAGGGUCCGCUUUGAGUUGUCCAUGUUCUCGUCCUGCACUGGGACACGGGGACUGCAACAGAGGAUUGAGCAUCA
B19: chr17:60770872:60770873:+_ENSG00000011028_ENST00000303375|hu_hu|hu_hu_hu_mus_True|18_68 (ssRNA)
RNA: GGGAGUUCUACAGUCCGACGAUCUCUUUAAAAAAAAAAAAAAAAAGACAAACAAUAAUAGCACAUUAUUUAAAAAAAGAACUACAAUAGAGGGUCCGCUUUGAGUUUUUGUUCACAACAUUGUCCCCUGGGACACGGGGACUGCAACAGAGGAUUGAGCAUCA
B20: chr17:60770872:60770873:+_ENSG00000011028_ENST00000303375|hu_hu|hu_hu_hu_mus_True|1_18 (ssRNA)
RNA: GGGAGUUCUACAGUCCGACGAUCUCUUUAAAAAAAAAAAAAAAAAGACAAACAAUAAUAGCACAUUUCGAGAAUCAAGAACUACAAUAGAGGGUCCGCUUUGAGUUUUUGUUCACAACAUUGUCCCCUGGGACACGACCAGGACAACAGAGGAUUGAGCAUCA
B21: chr17:60770872:60770873:+_ENSG00000011028_ENST00000303375|hu_hu|hu_hu_hu_mus_True|1_68 (ssRNA)
RNA: GGGAGUUCUACAGUCCGACGAUCUCUUUAAAAAAAAAAAAAAAAAGACAAACAAUAAUAGCACAUUAUUUAAAAAAAGAACUACAAUAGAGGGUCCGCUUUGAGUUUUUGUUCACAUCGUCCUGCACUGGGACACGACCAGGACAACAGAGGAUUGAGCAUCA
B22: chr17:60770872:60770873:+_ENSG00000011028_ENST00000303375|hu_hu|hu_hu_hu_mus_True|68_68 (ssRNA)
RNA: B19 RNA with A117U, A119G, U121C, G122C, C124G, C126A
B23: chr17:60770872:60770873:+_ENSG00000011028_ENST00000303375|hu_hu|hu_hu_hu_mus_True|58_68 (ssRNA)
RNA: B19 RNA with A77U, G78C, A86G, A117U, A119G, U121C, G122C, C124G, C126A

biological target: T1, UNK ZnF1-3; assay: nsRBNS (natural sequence RNA bind-n-seq); RBNS binding buffer (assumed for nsRBNS): 25 mM Tris pH 7.5, 150 mM KCl, 3 mM MgCl2, 0.01% Triton X-100, 500 ug/ml BSA, 20 U/ml SUPERase-In, 4 C; UNK is unkempt and MSI1 is Musashi-1; names of the RNAs are library labels; protein concentration not given here; high values mean tight binding

Binder | binding signal [enrichment R]
B1 | 1.57
B2 | 0.93
B3 | 2.23
B4 | 1.03
B5 | 1.74
B6 | 12.2
B7 | 22.9
B8 | 0.858
B9 | 1.01
B10 | 0.472
B11 | 1.01
B12 | 0.803
B13 | 1.01
B14 | 1.03
B15 | 0.567
B16 | 0.808
B17 | 2.39
B18 | 4.92
B19 | 4.47
B20 | 3.43
B21 | 3.57
B22 | 4.87
B23 | 4.95
